The values that follow come from PubChem BioAssay (NCATS).

Results filed as inconclusive are left out. Values without a mark were called inactive. Active and inactive are the calls of the source. The call rests on the fitted dose curve; in most records, active means well fitted cell-killing curve with a large enough effect; inconclusive means small, poorly fitted or top-dose-only effect, or effect the other way; inactive means no such curve, though single readings can be large or run the other way.
Potency means the concentration at half of the fitted maximal effect.

This assay can be described thus: Quantitative High-Throughput drug screen in 47 multiple myeloma cell lines against the NCATS MIPE library collection: LP1_DSMZ cell viability assay (AID 1918982). Further: nearly all actives have a fitted effect of over 35% in size. The following applies: LP1 myeloma viability, CellTiter-Glo ATP luminescence, 48 h; series mostly up to 45.8 µM; viability (% of control): at the top concentration. An excerpt: PI: Beverly A. Mock Ph.D.
Laboratory of Cancer Biology and Genetics,
Center for Cancer Research, National Cancer Institute,
National Institute of Health, Bethesda, Maryland
Drug resistance and disease progression are common in multiple myeloma (MM) patients, underscoring the need for new therapeutic combinations. […] We hypothesized that effective combinations would reduce MYC expression and enhance p16 activity. […] These preclinical data identify potentially useful drug combinations for evaluation in drug-resistant MM and reveal potential mechanisms of combined drug sensitivity.
Described herein is the primary MIPE qHTS used to cherrypick compounds. Validated compounds were then further tested for potential synergistic activiy.
[1] Peat TJ, Gaikwad SM, Dubois W, Gyabaah-Kessie N, Zhang S, Gorjifard S, Phyo Z, Andres M, Hughitt VK, Simpson RM, Miller MA, Girvin AT, Taylor A, Williams D, D'Antonio N, Zhang Y, Rajagopalan A, Flietner E, Wilson K, Zhang X, Shinn P, Klumpp-Thomas C, McKnight C, Itkin Z, Chen L, Kazandijian D, Zhang J, Michalowski AM, Simmons JK, Keats J, Thomas CJ, Mock BA. Drug combinations identified by high-throughput screening promote cell cycle transition and upregulate Smad pathways in myeloma. Cancer Lett. 2023 Aug 1;568:216284. doi: 10.1016/j.canlet.2023.216284. Epub 2023 Jun 24. PMID: 37356470; PMCID: PMC10408729.
SEQUENCE No. (e.g., 1, 2, 3, etc.); […] (e.g., Cells, Incubation, Reagent, etc.); VALUE and DESCRIPTION.
1; Cells; 5 uL; white, solid bottom 1536-well Greiner assay plate.
2; Compounds; 23 nL; Kalypsis pin tool (Wako USA) equipped with a 1536-well pin head to transfer to the assay plates.
3; Incubation; 48 hours; 37C incubation.
4; Reagent;5uL; CellTiter Glo (Promega).
5; Detector; 425V; Luminescence; Viewlux PerkinElmer.
NOTES (numbers refer to Sequence numbers above)
1. The cell-based screening methods employed in this study were like those previously published. Briefly, the corresponding myeloma cell lines were screened in 1,536-well plates with 500 cells, 5-uL per well for inhibition of cell viability (assessed by measuring ATP levels with CellTiterGlo).
2. NCATS MIPE 4.0 library of approved and investigational drugs were added using the Kalypsis pin tool. Wells treated with DMSO only for 100% viability and media only for 0% viability were used as controls.
3. The assay plates were covered and incubated for 48 hours in a 37C, 5% CO2 incubator with controlled humidity.
4. After 48 hours, CellTilter-GloTM luminescent substrate mix (Promega) reagent was added to the assay plate and plates we incubated for 5 min at room temperature.
5. Signal was measured as median relative luminescence units on a ViewLux (PerkinElmer) multiplate reader.
[1] Heske CM, Davis MI, Baumgart JT, Wilson K, Gormally MV, Chen L, Zhang X, Ceribelli M, Duveau DY, Guha R, Ferrer M, Arnaldez FI, Ji J, Tran HL, Zhang Y, Mendoza A, Helman LJ, Thomas CJ. Matrix Screen Identifies Synergistic Combination of PARP Inhibitors and Nicotinamide Phosphoribosyltransferase (NAMPT) Inhibitors in Ewing Sarcoma. Clin Cancer Res. 2017 Dec 1;23(23):7301-7311. doi: 10.1158/1078-0432.CCR-17-1121. Epub 2017 Sep 12. PMID: 28899971; PMCID: PMC6636827.
`O=C(CCCCCCC(=O)Nc1ccc([C@H]2O[C@@H](CSc3nc(-c4ccccc4)c(-c4ccccc4)o3)C[C@@H](c3ccc(CO)cc3)O2)cc1)NO`: the Potency was 11.8 µM (active). On to `Cc1cn2cc(C(=O)N(C)CCO)cc(N[C@@H]3CCOc4cccc(C)c43)c2n1`, for which the “viability (% of control)” value is 102%. Turning to `COCCn1c2c([n+](Cc3cnccn3)c1C)C(=O)c1ccccc1C2=O`, the Potency was 0.0132 µM (active).

Consider `CN1CC[C@@H](c2c(O)cc(O)c3c(=O)cc(-c4ccccc4Cl)oc23)[C@@H](O)C1`, for which the Potency is 0.0662 µM (active).

For `COc1ccc(CC2c3cc(OC)c(OC)cc3CC[N+]2(C)CCC(=O)OCCCCCOC(=O)CC[N+]2(C)CCc3cc(OC)c(OC)cc3C2Cc2ccc(OC)c(OC)c2)cc1OC` (stereo not given), the viability (% of control) was 101% [at 5.15 µM].

As to `COc1cccc2c(NCc3ccccc3)nc(-n3c(N)nc4ccccc43)nc12`, the Potency is 9.35 µM (active).

As to `O=C(Nc1cc(C(F)(F)F)cc(C(F)(F)F)c1)c1cc(Cl)ccc1O`, the Potency is 0.469 µM (active).

For `CN[C@H]1CCc2cc(OC)c(OC)c(OC)c2-c2ccc(OC)c(=O)cc21`, the Potency was 0.0015 µM (active). Still for that read-out and setting: the figure for `Cc1cccc(C=NNc2cc(N3CCOCC3)nc(OCCc3ccccn3)n2)c1` is 11.8 µM (active).

On to `O=C(c1cncc(Br)c1)N1CCC(N2CCCC2)CC1`, for which the “viability (% of control)” value was 101%.

`O=C(O)Cn1nnc(-c2cc(N3CCC(Oc4cc(F)ccc4Br)CC3)no2)n1`: the “viability (% of control)” value is 93.5%. As for `Cc1[nH]nc2ccc(-c3cncc(OC[C@@H](N)Cc4ccccc4)c3)cc12`, the Potency was 4.18 µM (active). For the compound `COC(=O)C[C@](O)(CCCC(C)(C)O)C(=O)O[C@@H]1C(OC)=C[C@]23CCCN2CCc2cc4c(cc2[C@H]13)OCO4`, the “viability (% of control)” value is 99.3%.

Take `CN1CCN(c2cc(C(=O)Nc3ccc4c(c3)-c3c(c(C(N)=O)nn3-c3ccc(F)cc3)CC4)c(Cl)cn2)CC1`: the Potency is 23.5 µM (active). In the case of `OCCCNc1cc(-c2ccnc(Nc3cccc(Cl)c3)n2)ccn1`, the Potency is 0.105 µM (active). Turning to `O=c1[nH]c(=O)n(C2CCCO2)cc1F` (stereo not given), the “viability (% of control)” value is 103% [at 92.2 µM].

For the compound `CCS(=O)(=O)c1cccc(-c2cc(C(=O)NC3CCN(C)CC3)c(C)c3[nH]c4ncc(C)cc4c23)c1`, the Potency was 7.43 µM (active). On the same count and under the same terms, for `O=C(CCCCCCNC(=O)c1cnc(N(c2ccccc2)c2ccccc2)nc1)NO` the value was 5.9 µM (active).

In the case of `Cc1c(Cn2c(C)nc3c(C(=O)O)cc(N4CCOCC4)cc32)cccc1C(F)(F)F`, the “viability (% of control)” value was 93.6%. With `CC(=O)Nc1sc2c(c1-c1nc3ccccc3s1)CNC2`, the Potency is 18.7 µM (active).

Consider `Cc1cc(Nc2ncnc3ccc(-c4ccc(CNCCS(C)(=O)=O)o4)cc23)ccc1Oc1ccn2ncnc2c1`, for which the Potency was 7.43 µM (active).

With `CN(C)CC(C)(C)CNc1nn2c(-c3ccccc3)nnc2cc1C1CCC1`, the “viability (% of control)” value was 104%.

On to `CNC(=O)c1cc(Oc2ccc(NC(=O)Nc3cc(C(C)(C)C)nn3-c3ccc4ncccc4c3)c(F)c2)ccn1`, for which the Potency was 10.5 µM (active).

As for `C=CC(=O)Nc1cc2c(Nc3ccc(F)c(Cl)c3)ncnc2cc1C#CC(C)(C)N1CCN(C)CC1`, the Potency is 9.35 µM (active). On the same count and under the same terms, for `COc1cc2ncn(-c3cc(OCc4ccccc4C(F)(F)F)c(C(N)=O)s3)c2cc1OC` the value was 0.935 µM (active); for `Clc1ccc2ncc(-c3cccc(NC4CNC4)n3)n2c1`, 16.6 µM (active); for `C[C@H]1C[C@@H]2[C@@H]([C@@H](O)C[C@@]3(C)[C@H]2CC[C@]3(O)C(=O)CO)[C@@]2(C)C=CC(=O)C=C12`, 0.0833 µM (active). As for `CC=C1NC(=O)[C@H]2CSSCCC=C[C@H](CC(=O)N[C@H](C(C)C)C(=O)N2)OC(=O)[C@H](C(C)C)NC1=O`, the Potency was 0.0118 µM (active). On the same count and under the same terms, for `CC(C)CC(=O)Nc1n[nH]c2c1CN(C(=O)C1CCN(C)CC1)C2(C)C` the value was 1.87 µM (active).

With `O=C(NCCS(=O)(=O)c1ccc(C(F)(F)F)cn1)c1ccc(Cl)cc1`, the “viability (% of control)” value is 87.6%. Regarding `O=C(Nc1ncc(-c2cc(C(F)F)nn2-c2c(Cl)cccc2Cl)s1)C1CC1`, the Potency is 1.05 µM (active). Turning to `CC1COC2(CCN(c3nc(=O)c4cc(C(F)(F)F)cc([N+](=O)[O-])c4s3)CC2)O1` (stereo not given), the “viability (% of control)” value is 105%. For `Cc1cc(Nc2cc(N3CCN(C)CC3)nc(C=Cc3ccccc3)n2)n[nH]1`, the Potency is 34 µM (active). Same read-out and setting: for `COc1ccc(F)c(F)c1C(=O)c1cnc(NC2CCN(S(C)(=O)=O)CC2)nc1N` the value was 2.96 µM (active). For the compound `O=C(O)CO.[NH2-].[NH2-].[Pt+2]`, the “viability (% of control)” value was 118%. Take `O=C(NC1CCNCC1)c1[nH]ncc1NC(=O)c1c(Cl)cccc1Cl`: the Potency was 0.264 µM (active). Still for that read-out and setting: the figure for `CC(C)[C@H](C(=O)Nc1ccc(C(=O)NO)cc1)c1ccccc1` is 0.743 µM (active). Take `Clc1cccc(-c2nnnn2Cc2cccnc2)c1Cl`: the “viability (% of control)” value is 103%. As to `O=C(O)c1ccc2cc(-c3ccc(O)c(C45CC6CC(CC(C6)C4)C5)c3)ccc2c1`, the Potency was 20.9 µM (active).

For `Cc1cc(CN2CCN(c3c(Br)cnc4nc(-c5ccc(N6CCN(C)CC6)cc5)[nH]c34)CC2)no1`, the Potency was 26.4 µM (active).
